Experimental data: PubChem BioAssay (NCATS)
Records with an inconclusive call do not appear. The source made the active and inactive calls. Calls follow the shape of the dose curve; as a rule, active = well fitted curve in the direction sought with a large enough effect; inconclusive = small, poorly fitted or top-dose-only effect, or another doubt; inactive = no such curve, though single readings can be large; an effect the other way counts as inactive or inconclusive.

Tests used:
[1] = MultiTox-Fluor Cytotoxicity Assay - LYMP1-002 - Live Cells (AID 955)
Procedure, shortened: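 Human lymphoblastoid LYMP1-002 cells, 2500/well in complete medium, rested 5 hr at 37 C, then exposed to compounds for 16 hr at 37 C. Live-cell protease cleavage of GF-AFC read by fluorescence (Ex/Em 405/510) after 60 min at room temperature; AC50 from Hill fits.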

[2] = MultiTox-Fluor Cytotoxicity Assay - LYMP1-002 - Dead Cells (AID 960); also: nearly all actives have a fitted effect of over 60% in size
Procedure, shortened: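 Human lymphoblastoid cells (LYMP1-002), 2500/well in complete medium, were exposed to compounds for 16 hr at 37 C. Dead-cell protease activity was read as bis-AAF-R110 fluorescence (Ex/Em 485/520), normalized to DMSO and 15 uM tetraoctylammonium bromide; AC50 from Hill fits.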

[3] = MultiTox-Fluor Cytotoxicity Assay - LYMP1-003 - Live Cells (AID 962);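 also: cytotoxic hits lower the live-cell protease signal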
Procedure, shortened: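 LYMP1-003 human lymphoblastoid cells (2500/well) in complete medium were preincubated 5 hr at 37 C, then exposed to compounds for 16 hr at 37 C. Live-cell protease cleavage of GF-AFC read by fluorescence (Ex/Em 405/510); AC50 from Hill fits.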

[4] = Cell Viability - LYMP1-003 - Assay at 24 hr (AID 963)
Procedure, shortened: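 Human lymphoblastoid LYMP1-003 cells (2500/well) were rested 5 hr at 37 C, then exposed to compounds in complete medium for 24 hr at 37 C. Cellular ATP was quantified by CellTiter-Glo luminescence, and AC50 values came from Hill fits of concentration-response data.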

[5] = Cell Viability - LYMP2-003 (AID 965);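 also: cells exposed to compounds for 24 h before reading; nearly all actives have a fitted effect of over 50% in size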
Procedure, shortened: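 Human lymphoblastoid cells (2500/well) were pre-incubated 5 hr at 37 C, then exposed to compounds over a concentration range for 24 hr at 37 C. Intracellular ATP was read by CellTiter-Glo luminescence; AC50 came from Hill-equation fits.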

[6] = Cell Viability - LYMP2-004 (AID 966); also: nearly all actives have a fitted effect of over 65% in size
Procedure, shortened: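 Human lymphoblastoid cells (2500/well) in complete medium were treated with compounds for 24 hr at 37 C, then intracellular ATP was measured by CellTiter-Glo luminescence. AC50 values came from Hill-equation fits of concentration-response data.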

[7] = Cell Viability - LYMP2-009 (AID 968); also: series mostly up to about 92 µM; nearly all actives have a fitted effect of over 55% in size
[8] = Cell Viability - LYMP2-011 (AID 969); also: nearly all actives have a fitted effect of over 60% in size
Procedure, shortened: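 Human lymphoblastoid cells (2500/well) were plated in complete medium, preincubated 5 hr at 37 C, then exposed to compounds for 24 hr at 37 C. Intracellular ATP was read by CellTiter-Glo luminescence, and AC50 came from Hill-equation concentration-response fits.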

[9] = Cell Viability - LYMP2-013 (AID 970); also: series mostly up to about 92 µM; nearly all actives have a fitted effect of over 55% in size
Procedure, shortened: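 Human lymphoblastoid cells, 2500/well, were preincubated 5 hr at 37 C, then treated with compounds for 24 hr at 37 C in complete medium. Intracellular ATP was read by CellTiter-Glo luminescence; AC50 from Hill-equation fits of concentration-response data.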

[10] = Cell Viability - LYMP2-015 (AID 971); also: nearly all actives have a fitted effect of over 55% in size
Procedure, shortened: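 Human lymphoblastoid cells (2500/well) in complete medium were preincubated 5 hr at 37 C, then compound-treated 24 hr at 37 C. Intracellular ATP was read by CellTiter-Glo luminescence after 30 min at room temperature; AC50 came from Hill-equation concentration-response fits.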

[11] = Cell Viability - LYMP2-019 (AID 973); also: nearly all actives have a fitted effect of over 55% in size
Procedure, shortened: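 Human lymphoblastoid cells were seeded at 2500 cells/well, preincubated 5 hr at 37 C, then exposed to compounds for 24 hr at 37 C in complete medium. Intracellular ATP was measured by CellTiter-Glo luminescence; AC50 from Hill fits.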

[12] = Cell Viability - LYMP2-021 (AID 974)
Procedure, shortened: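 Human lymphoblastoid cells (2500/well) were preincubated 5 hr at 37 C, then exposed to compounds for 24 hr at 37 C in complete medium. Intracellular ATP was read by CellTiter-Glo luminescence; AC50 came from Hill-equation fits of concentration-response data.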

[13] = Cell Viability - LYMP2-023 (AID 975)
Procedure, shortened: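 Human lymphoblastoid cells (2500/well) were preincubated 5 hr at 37 C, then exposed to compounds for 24 hr at 37 C in complete medium. Cellular ATP was read by CellTiter-Glo luminescence, and AC50 came from Hill-equation fits.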

[14] = Cell Viability - LYMP2-025 (AID 976); also: series mostly up to about 92 µM
Procedure, shortened: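 Human lymphoblastoid LYMP2-025 cells (2500/well) were pre-incubated 5 hr at 37 C, then treated with compounds for 24 hr at 37 C in complete medium. Viability was read as intracellular ATP by CellTiter-Glo luminescence; AC50 from Hill fits.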

[15] = Cell Viability - LYMP2-006 (AID 978); also: series mostly up to about 92 µM; nearly all actives have a fitted effect of over 60% in size
Procedure, shortened: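 Human lymphoblastoid cells, 2500 per well, were preincubated 5 hr at 37 C, then exposed to compounds for 24 hr at 37 C in complete medium. Viability was read as intracellular ATP by CellTiter-Glo luminescence; AC50 from Hill-equation fits of qHTS concentration-response data.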

[16] = Cell Viability - LYMP2-008 (AID 980); also: nearly all actives have a fitted effect of over 60% in size
Procedure, shortened: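 Human lymphoblastoid cells (2500/well) were plated, held 5 hr at 37 C, then exposed to compounds for 24 hr at 37 C in complete medium. Intracellular ATP was read by CellTiter-Glo luminescence; AC50 from Hill-fitted concentration-response.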

[17] = Cell Viability - LYMP2-012 (AID 982)
[18] = Cell Viability - LYMP2-014 (AID 983); also: series mostly up to about 92 µM; nearly all actives have a fitted effect of over 50% in size
Procedure, shortened: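 Human lymphoblastoid cells (2500/well) were pre-incubated 5 hr at 37 C, then exposed to compounds in complete medium for 24 hr at 37 C. Intracellular ATP was read by CellTiter-Glo luminescence after 30 min at room temperature; AC50 from Hill fits.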

[19] = Cell Viability - LYMP2-016 (AID 984); also: nearly all actives have a fitted effect of over 55% in size
Procedure, shortened: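 Human lymphoblastoid cells (LYMP2-016), 2500/well in complete medium, preincubated 5 hr at 37 C, then compound-treated 24 hr at 37 C. Intracellular ATP read by CellTiter-Glo luminescence after 30 min at room temperature; AC50 from Hill-equation concentration-response fits.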

[20] = Cell Viability - LYMP2-020 (AID 986)
Procedure, shortened: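 Human lymphoblastoid cells, 2500/well, were pre-incubated 5 hr at 37 C, then exposed to compounds for 24 hr at 37 C in complete medium. Intracellular ATP was read by CellTiter-Glo luminescence, and AC50 was derived by Hill fitting of concentration-response data.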

Measured: Potency

C[C@H]1CCCC(=O)CCC/C=C/c2cc(O)cc(O)c2C(=O)O1
inactive: [1] | [2] | [3] | [4] | [5] | [6] | [7] | [8] | [9] | [10] | [11] | [12] | [13] | [14] | [15] | [16] | [17] | [18] | [19] | [20]

COC1=CC(=O)O[C@@H](/C=C/c2ccc3c(c2)OCO3)C1
inactive: [1] | [2] | [3] | [4] | [5] | [6] | [7] | [8] | [9] | [10] | [11] | [12] | [13] | [14] | [15] | [16] | [17] | [18] | [19] | [20]

COC1=CC(=O)OC(CCc2ccccc2)C1 (stereo not given)
inactive: [1] | [2] | [3] | [4] | [5] | [6] | [7] | [8] | [9] | [10] | [11] | [12] | [13] | [14] | [15] | [16] | [17] | [18] | [19] | [20]

OCC(Br)CBr (stereo not given)
inactive: [1] | [2] | [3] | [4] | [5] | [6] | [7] | [8] | [9] | [10] | [11] | [12] | [13] | [14] | [15] | [16] | [17] | [18] | [19] | [20]

O=NN(c1ccccc1)c1ccccc1
inactive: [1] | [2] | [3] | [4] | [5] | [6] | [7] | [8] | [9] | [10] | [11] | [12] | [13] | [14] | [15] | [16] | [17] | [18] | [19] | [20]

Cc1ccccc1N
inactive: [1] | [2] | [3] | [4] | [5] | [6] | [7] | [8] | [9] | [10] | [11] | [12] | [13] | [14] | [15] | [16] | [17] | [18] | [19] | [20]

Cc1cccc([N+](=O)[O-])c1
inactive: [1] | [2] | [3] | [4] | [5] | [6] | [7] | [8] | [9] | [10] | [11] | [12] | [13] | [14] | [15] | [16] | [17] | [18] | [19] | [20]
